# According to the supplement of paper PMC10849652:
# The full data set covers some 7,900 targets. This sample favours those with a hit. About 0.6% of all pairs of compound and target were hits.
# Compound: Cn1cncc1[C@@](N)(c1ccc(Cl)cc1)c1ccc2c(c1)c(-c1cccc(Cl)c1)cc(=O)n2C [tipifarnib]
# Test: log2 fold change, soluble protein after heating vs DMSO (PISA); higher = thermal stabilisation; K562 cells, 10 uM, 30 min; active = over 0.2 and 3.5 SD of the protein, either way, in both replicates (recomputed)
# How it was run: (§1)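 Quantification of soluble protein used TMTpro 16plex LC-MS/MS, with channel sums equalised. Samples were the supernatant after 21,000xg for 90 min of pooled aliquots from K562 cells (2×10^6 cells/mL) treated with 10 μM compound for 30 min, heated for 3 min over 48°C-58°C, and extracted in PBS with 0.5% NP-40 at 4°C. Values, from duplicates, describe thermal stability against control samples on a log2 fold-change scale.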
# Chain of UniProt P68400 (P68400 whole entry, looked up): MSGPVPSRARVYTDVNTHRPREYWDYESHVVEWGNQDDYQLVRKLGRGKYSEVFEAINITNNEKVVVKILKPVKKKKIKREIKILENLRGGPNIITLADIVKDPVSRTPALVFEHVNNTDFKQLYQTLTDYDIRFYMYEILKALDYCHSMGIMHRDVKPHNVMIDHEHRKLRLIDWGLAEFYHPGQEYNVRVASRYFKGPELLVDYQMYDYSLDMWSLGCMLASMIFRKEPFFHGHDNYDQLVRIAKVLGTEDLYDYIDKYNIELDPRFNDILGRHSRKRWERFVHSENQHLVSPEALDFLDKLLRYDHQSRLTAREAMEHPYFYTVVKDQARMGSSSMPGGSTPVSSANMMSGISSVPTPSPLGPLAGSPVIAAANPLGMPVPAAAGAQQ
# Chain of UniProt Q8IWV2 (Q8IWV2 whole entry, looked up): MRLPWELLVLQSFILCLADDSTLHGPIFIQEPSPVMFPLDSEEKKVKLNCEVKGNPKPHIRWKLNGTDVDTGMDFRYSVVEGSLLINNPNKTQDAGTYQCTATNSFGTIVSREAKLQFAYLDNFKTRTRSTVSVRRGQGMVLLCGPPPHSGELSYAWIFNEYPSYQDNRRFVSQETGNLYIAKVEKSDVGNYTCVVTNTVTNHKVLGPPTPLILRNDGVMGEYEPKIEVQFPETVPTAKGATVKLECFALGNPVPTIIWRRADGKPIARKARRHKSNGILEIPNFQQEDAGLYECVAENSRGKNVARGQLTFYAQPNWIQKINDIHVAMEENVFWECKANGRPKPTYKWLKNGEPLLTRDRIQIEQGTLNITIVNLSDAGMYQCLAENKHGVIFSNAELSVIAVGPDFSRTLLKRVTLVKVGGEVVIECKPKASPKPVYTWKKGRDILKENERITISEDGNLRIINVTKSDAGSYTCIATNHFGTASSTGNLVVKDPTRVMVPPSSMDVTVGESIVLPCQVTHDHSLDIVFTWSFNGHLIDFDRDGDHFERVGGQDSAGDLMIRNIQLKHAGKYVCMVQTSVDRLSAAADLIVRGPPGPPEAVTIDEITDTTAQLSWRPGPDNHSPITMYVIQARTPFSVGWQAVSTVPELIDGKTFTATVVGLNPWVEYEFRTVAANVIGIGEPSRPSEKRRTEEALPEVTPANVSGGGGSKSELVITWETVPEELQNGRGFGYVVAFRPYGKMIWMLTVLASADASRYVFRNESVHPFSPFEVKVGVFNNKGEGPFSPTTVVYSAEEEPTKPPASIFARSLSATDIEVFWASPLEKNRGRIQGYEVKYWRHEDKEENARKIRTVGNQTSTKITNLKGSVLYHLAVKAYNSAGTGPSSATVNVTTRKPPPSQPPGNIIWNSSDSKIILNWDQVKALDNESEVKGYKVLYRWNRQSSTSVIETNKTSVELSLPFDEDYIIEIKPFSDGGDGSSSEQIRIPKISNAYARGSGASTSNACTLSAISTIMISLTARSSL
# Chain of UniProt O75794 (O75794 whole entry, looked up): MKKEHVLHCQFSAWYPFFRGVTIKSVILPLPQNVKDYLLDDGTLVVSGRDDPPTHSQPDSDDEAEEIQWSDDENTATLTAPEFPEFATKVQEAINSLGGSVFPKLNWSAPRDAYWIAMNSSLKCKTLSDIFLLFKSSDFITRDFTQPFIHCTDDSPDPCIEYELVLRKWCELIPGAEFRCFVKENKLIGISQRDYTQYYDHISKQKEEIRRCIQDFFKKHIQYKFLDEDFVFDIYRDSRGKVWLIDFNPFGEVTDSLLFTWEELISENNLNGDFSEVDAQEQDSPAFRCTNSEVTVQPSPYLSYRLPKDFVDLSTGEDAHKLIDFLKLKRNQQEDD
# Chain of UniProt Q96RR4 (Q96RR4 whole entry, looked up): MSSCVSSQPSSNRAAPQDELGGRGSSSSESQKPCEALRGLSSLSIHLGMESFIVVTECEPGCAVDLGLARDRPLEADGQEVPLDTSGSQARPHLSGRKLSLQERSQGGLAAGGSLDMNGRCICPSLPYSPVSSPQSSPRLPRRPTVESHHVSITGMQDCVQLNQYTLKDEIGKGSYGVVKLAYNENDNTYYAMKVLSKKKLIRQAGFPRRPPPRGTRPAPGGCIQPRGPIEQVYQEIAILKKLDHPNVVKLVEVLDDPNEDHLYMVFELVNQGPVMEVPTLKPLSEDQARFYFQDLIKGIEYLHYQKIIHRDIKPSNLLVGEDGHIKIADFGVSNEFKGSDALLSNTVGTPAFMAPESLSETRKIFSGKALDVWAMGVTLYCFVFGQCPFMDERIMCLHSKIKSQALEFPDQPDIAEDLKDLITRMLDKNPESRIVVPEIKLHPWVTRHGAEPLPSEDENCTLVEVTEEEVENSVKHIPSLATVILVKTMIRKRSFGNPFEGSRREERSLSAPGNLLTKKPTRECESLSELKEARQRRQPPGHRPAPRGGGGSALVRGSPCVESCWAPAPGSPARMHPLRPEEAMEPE
# Chain of UniProt P19397 (P19397 whole entry, looked up): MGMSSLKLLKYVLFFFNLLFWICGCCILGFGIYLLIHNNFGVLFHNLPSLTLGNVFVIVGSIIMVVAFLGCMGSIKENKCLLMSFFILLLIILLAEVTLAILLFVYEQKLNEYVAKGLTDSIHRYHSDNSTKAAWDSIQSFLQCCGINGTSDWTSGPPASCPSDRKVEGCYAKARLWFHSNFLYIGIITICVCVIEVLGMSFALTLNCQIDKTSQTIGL
# Chain of UniProt P50416 (P50416 whole entry, looked up): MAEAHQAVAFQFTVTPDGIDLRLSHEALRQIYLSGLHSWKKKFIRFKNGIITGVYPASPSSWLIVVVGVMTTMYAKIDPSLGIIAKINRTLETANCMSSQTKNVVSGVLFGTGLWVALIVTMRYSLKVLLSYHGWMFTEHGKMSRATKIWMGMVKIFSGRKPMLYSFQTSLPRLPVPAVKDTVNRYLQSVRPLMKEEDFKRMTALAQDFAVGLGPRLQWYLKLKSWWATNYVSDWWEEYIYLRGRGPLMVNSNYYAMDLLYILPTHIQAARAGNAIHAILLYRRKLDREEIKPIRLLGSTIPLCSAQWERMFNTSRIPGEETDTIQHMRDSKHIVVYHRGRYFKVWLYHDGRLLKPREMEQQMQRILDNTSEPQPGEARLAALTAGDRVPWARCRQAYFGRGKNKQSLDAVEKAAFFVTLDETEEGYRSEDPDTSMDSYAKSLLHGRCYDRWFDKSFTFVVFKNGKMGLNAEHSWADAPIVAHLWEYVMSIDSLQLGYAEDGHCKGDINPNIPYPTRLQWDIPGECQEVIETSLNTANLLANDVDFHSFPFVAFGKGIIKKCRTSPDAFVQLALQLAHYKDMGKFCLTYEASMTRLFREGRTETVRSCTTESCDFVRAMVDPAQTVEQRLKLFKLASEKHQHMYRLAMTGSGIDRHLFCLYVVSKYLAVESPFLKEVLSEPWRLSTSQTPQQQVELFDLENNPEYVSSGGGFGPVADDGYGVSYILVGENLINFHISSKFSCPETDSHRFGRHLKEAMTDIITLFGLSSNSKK
# Chain of UniProt O95319 (O95319 whole entry, looked up): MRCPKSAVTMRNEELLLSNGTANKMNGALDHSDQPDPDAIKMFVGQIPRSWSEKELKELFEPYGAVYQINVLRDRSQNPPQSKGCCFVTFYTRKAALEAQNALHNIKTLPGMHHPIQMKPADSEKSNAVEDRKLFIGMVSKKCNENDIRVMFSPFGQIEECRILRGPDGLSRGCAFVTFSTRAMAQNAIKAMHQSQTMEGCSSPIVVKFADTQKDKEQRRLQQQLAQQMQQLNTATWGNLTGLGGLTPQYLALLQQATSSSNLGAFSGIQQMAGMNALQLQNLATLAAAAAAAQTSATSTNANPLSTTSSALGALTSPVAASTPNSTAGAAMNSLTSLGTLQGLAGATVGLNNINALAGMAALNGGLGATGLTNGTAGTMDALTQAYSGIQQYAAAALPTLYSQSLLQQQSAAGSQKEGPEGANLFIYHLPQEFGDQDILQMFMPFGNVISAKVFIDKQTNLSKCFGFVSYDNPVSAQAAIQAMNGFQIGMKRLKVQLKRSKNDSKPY
# Chain of UniProt Q13137 (Q13137 whole entry, looked up): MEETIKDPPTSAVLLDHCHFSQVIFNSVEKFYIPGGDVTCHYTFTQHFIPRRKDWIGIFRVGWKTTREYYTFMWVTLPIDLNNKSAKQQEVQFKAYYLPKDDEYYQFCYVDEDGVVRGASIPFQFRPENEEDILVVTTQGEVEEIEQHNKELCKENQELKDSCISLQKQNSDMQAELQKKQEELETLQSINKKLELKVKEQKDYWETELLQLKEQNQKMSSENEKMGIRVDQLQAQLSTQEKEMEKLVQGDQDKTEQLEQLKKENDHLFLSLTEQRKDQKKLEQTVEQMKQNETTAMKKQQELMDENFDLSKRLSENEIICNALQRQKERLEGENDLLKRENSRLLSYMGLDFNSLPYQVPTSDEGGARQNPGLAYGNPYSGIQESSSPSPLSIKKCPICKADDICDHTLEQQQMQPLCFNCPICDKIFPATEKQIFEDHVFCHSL
# Chain of UniProt Q9BT78 (Q9BT78 whole entry, looked up): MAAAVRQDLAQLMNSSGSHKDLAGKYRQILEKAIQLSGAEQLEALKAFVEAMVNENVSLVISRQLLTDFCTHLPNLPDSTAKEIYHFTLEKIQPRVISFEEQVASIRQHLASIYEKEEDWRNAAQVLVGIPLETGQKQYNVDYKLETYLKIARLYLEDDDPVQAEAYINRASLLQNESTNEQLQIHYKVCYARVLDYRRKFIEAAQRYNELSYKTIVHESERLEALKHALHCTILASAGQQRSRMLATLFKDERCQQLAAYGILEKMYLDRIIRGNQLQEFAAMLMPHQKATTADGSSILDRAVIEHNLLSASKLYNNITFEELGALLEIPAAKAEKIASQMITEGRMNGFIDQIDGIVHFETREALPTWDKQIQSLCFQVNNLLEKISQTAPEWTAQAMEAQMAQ
# Chain of UniProt Q99627 (Q99627 whole entry, looked up): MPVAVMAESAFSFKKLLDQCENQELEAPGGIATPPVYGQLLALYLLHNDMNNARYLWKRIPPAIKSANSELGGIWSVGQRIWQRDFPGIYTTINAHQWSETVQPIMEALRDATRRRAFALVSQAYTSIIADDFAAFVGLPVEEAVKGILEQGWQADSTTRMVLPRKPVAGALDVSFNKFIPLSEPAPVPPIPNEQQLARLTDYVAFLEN
row,Target,log2 fold change
1,CNDP2 (UniProt Q96KP4),-0.067 (inactive)
2,CSNK1A1 (UniProt P48729),0.022 (inactive)
3,CNTN4 (UniProt Q8IWV2),-0.097 (inactive)
4,CRLF3 (UniProt Q8IUI8),-0.018 (inactive)
5,CDC123 (UniProt O75794),-0.031 (inactive)
6,CPT1A (UniProt P50416),0.187 (inactive)
7,CERS2 (UniProt Q96G23),-0.074 (inactive)
8,COQ7 (UniProt Q99807),0.029 (inactive)
9,CELF2 isoform 3 (UniProt O95319),-0.062 (inactive)
10,COPS8 (UniProt Q99627),-0.017 (inactive)
11,CBX1 (UniProt P83916),-0.039 (inactive)
12,CDK5RAP3 isoform 4 (UniProt Q96JB5),-0.052 (inactive)
13,CD53 (UniProt P19397),0.057 (inactive)
14,CCNK isoform 4 (UniProt O75909),0.096 (inactive)
15,COPS4 (UniProt Q9BT78),-0.012 (inactive)
16,COASY isoform 2 (UniProt Q13057),-0.102 (inactive)
17,CDKN2AIP (UniProt Q9NXV6),0.046 (inactive)
18,CDK6 (UniProt Q00534),-0.043 (inactive)

row,Target,log2 fold change
1,CHCHD1 (UniProt Q96BP2),0.077 (inactive)
2,CLUH (UniProt O75153),-0.022 (inactive)
3,CALCOCO2 isoform 4 (UniProt Q13137),-0.015 (inactive)
4,COMT (UniProt P21964),0.002 (inactive)
5,COPS3 (UniProt Q9UNS2),0.004 (inactive)
6,CHERP (UniProt Q8IWX8),0.005 (inactive)
7,CPSF6 isoform 2 (UniProt Q16630),0.031 (inactive)
8,CDK13 (UniProt Q14004),0.069 (inactive)
9,COMMD2 (UniProt Q86X83),0.025 (inactive)
10,CDC26 (UniProt Q8NHZ8),0.131 (inactive)
11,CLCN3 isoform 2 (UniProt P51790),0.004 (inactive)
12,CAMKK2 (UniProt Q96RR4),-0.076 (inactive)
13,CHKA (UniProt P35790),-0.026 (inactive)
14,CSTF3 (UniProt Q12996),0.009 (inactive)
15,CD55 isoform 7 (UniProt P08174),-0.027 (inactive)
16,CSNK2A1 (UniProt P68400),0.03 (inactive)
17,CIT isoform 4 (UniProt O14578),-0.009 (inactive)

# Compound: FC(F)(F)c1ccc(/C=C/c2nc(COc3ccc(CCCCn4ccnn4)cc3)co2)cc1 [mubritinib]
# Test: as above
# How it was run: as §1
row,Target,log2 fold change
1,CNDP2 (UniProt Q96KP4),0.101 (inactive)
2,CSNK1A1 (UniProt P48729),-0.086 (inactive)
3,CNTN4 (UniProt Q8IWV2),0.224 (inactive)
4,CRLF3 (UniProt Q8IUI8),0.032 (inactive)
5,CDC123 (UniProt O75794),-0.006 (inactive)
6,CPT1A (UniProt P50416),-0.05 (inactive)
7,CERS2 (UniProt Q96G23),-0.03 (inactive)
8,COQ7 (UniProt Q99807),0.055 (inactive)
9,CELF2 isoform 3 (UniProt O95319),-0.006 (inactive)
10,COPS8 (UniProt Q99627),0.025 (inactive)
11,CBX1 (UniProt P83916),0.066 (inactive)
12,CDK5RAP3 isoform 4 (UniProt Q96JB5),0.083 (inactive)
13,CD53 (UniProt P19397),0.081 (inactive)
14,CCNK isoform 4 (UniProt O75909),0.006 (inactive)
15,COPS4 (UniProt Q9BT78),0.031 (inactive)
16,COASY isoform 2 (UniProt Q13057),-0.196 (inactive)
17,CDKN2AIP (UniProt Q9NXV6),-0.011 (inactive)
18,CDK6 (UniProt Q00534),0.012 (inactive)

row,Target,log2 fold change
1,CHCHD1 (UniProt Q96BP2),0.104 (inactive)
2,CLUH (UniProt O75153),-0.018 (inactive)
3,CALCOCO2 isoform 4 (UniProt Q13137),-0.025 (inactive)
4,COMT (UniProt P21964),0.06 (inactive)
5,COPS3 (UniProt Q9UNS2),0.023 (inactive)
6,CHERP (UniProt Q8IWX8),-0.07 (inactive)
7,CPSF6 isoform 2 (UniProt Q16630),0.006 (inactive)
8,CDK13 (UniProt Q14004),0.023 (inactive)
9,COMMD2 (UniProt Q86X83),0.101 (inactive)
10,CDC26 (UniProt Q8NHZ8),-0.028 (inactive)
11,CLCN3 isoform 2 (UniProt P51790),-0.004 (inactive)
12,CAMKK2 (UniProt Q96RR4),-0.024 (inactive)
13,CHKA (UniProt P35790),-0.024 (inactive)
14,CSTF3 (UniProt Q12996),0.019 (inactive)
15,CD55 isoform 7 (UniProt P08174),-0.075 (inactive)
16,CSNK2A1 (UniProt P68400),-0.019 (inactive)
17,CIT isoform 4 (UniProt O14578),0.031 (inactive)
